A short description of experiment [1]: inhibitors of TNFa-induced NFkB p65 translocation, primary screen, imaging, HUVEC, MLSMR starter and 10KST1 sets (AID 438;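 active = inhibition above 20% together with a positive visual image hit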;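 also: compound added about 3h40 before a 20 min TNFalpha stimulation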;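 as to inhibition: signal is the nuclear over cytoplasmic p65 intensity ratio per well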). The conditions noted are these: HUVEC TNFa-induced p65 nuclear translocation; cell count: measured here: nuclei count (cytotoxicity indicator), at 2.08 µM; inhibition: at 2 µM, stronger effect = higher value, 0% TNFa-plus-vehicle, 100% no-TNFa wells.

Experiment [2] in a line: inhibitors of mutant huntingtin aggregation, primary screen, imaging, exon1htt(103Q)mCFP cells, high-content imaging (AID 483).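 Also: compound exposure lasted 3 days before fixation.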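 As to nuclei count: percent of the per-plate median nuclei count of sample wells.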 The conditions noted are these: exon1htt(103Q)mCFP cell line, aggregate imaging, at 2 µM; inhibition of aggregation: stronger effect = higher value; nuclei count: measured here: cell count, toxicity.
The nature of experiment [3]: inhibitors of E-selectin induction by TNFa, primary screen, imaging, HUVEC, immunofluorescence, MLSMR starter and 10KST1 sets (AID 487;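 active = visually confirmed hit in the image check and inhibition above 20%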;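 as to inhibition: signal is fraction of cell area covered by stained E-selectin grains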;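 as to nuclei count: 100% = median nuclei count of all wells on the same plate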). The conditions noted are these: HUVEC TNFalpha-induced E-selectin immunofluorescence imaging, at 2 µM; inhibition: stronger effect = higher value; nuclei count: measured here: cell number, toxicity.
Experiment [4] has as its target Voltage-gated potassium channel subunit beta-2 (Rattus norvegicus) (UniProt P62483). As to the kind of experiment: KvBeta enzyme negative modulators, primary screen, biochemical, NADPH fluorescence (AID 622;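 active = fluorescence slope higher than the sample average by over 3 SD, cut at about -0.22 in these data, passing the limit was not always enough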;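 also: slope of raw intensity against log time taken from 70 to 1610 s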). The conditions noted are these: recombinant KvBeta, 4-cyanobenzaldehyde reduction, at 10 µM, stronger effect = higher value.
Experiment [5] shares this target. As to the kind of experiment: KvBeta positive modulators, primary screen, biochemical, NADPH fluorescence (AID 623;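 active = NADPH fluorescence slope more negative than the mean of all samples by about 3 SD, 99.7% confidence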;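 also: fluorescence intensity change per second fitted from 20 to 320 s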). The conditions noted are these: Recombinant KvBeta, NADPH fluorescence decrease slope, 10 min; at 10 µM; stronger effect = lower value.
For experiment [6], the target named is Alpha-2C adrenergic receptor (Homo sapiens) (UniProt P18825). As to the kind of experiment: modulators of alpha2C/GIRK thallium flux, primary screen, cell-based, HEK293 alpha2C/GIRK1/2 (AID 624;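 active = fluorescence slope after compound addition differing from the mean of all screened samples at 99.7% confidence, in either direction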;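 also: slope of fluorescence ratio to pre-addition baseline per second over 15 to 24 s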). To be noted: thallium flux BTC fluorescence, at 10 µM, actives lie on both sides.
Alpha-2C adrenergic receptor (Homo sapiens), sequence (P18825 whole entry, looked up): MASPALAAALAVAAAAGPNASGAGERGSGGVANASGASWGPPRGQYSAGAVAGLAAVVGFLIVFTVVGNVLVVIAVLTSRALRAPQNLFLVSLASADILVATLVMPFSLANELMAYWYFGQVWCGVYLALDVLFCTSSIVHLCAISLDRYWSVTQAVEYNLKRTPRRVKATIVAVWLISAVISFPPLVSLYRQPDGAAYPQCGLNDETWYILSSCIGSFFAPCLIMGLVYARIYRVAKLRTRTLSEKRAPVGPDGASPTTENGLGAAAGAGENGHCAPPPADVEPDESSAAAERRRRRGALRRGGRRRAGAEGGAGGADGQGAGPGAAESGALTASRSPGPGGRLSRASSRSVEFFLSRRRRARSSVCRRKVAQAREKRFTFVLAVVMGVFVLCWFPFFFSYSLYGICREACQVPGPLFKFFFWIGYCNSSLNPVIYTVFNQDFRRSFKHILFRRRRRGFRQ
The nature of experiment [7]: inhibitors of Sendai virus-induced IRF3 signaling, primary screen, TLR/RLR signaling modifier project, cell-based, Sendai virus stimulus, luciferase, 10K MLSCN set (AID 602276;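 active = inhibition at or above 50% at 10 µM; inactive = inhibition below 50%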;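 also: firefly luciferase from ISG56 promoter only with Renilla not read in this screen; 0% = Sendai virus plus DMSO and 100% = medium plus DMSO without virus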). The conditions noted are these: HEK293 RL24 IRF3 luciferase reporter, at 10 µM, stronger effect = higher value. For orientation: A reporter such as luciferase makes a cellular process visible.
A short description of experiment [8]: inhibitors of poly I:C-induced TLR3 signaling, primary screen, cell-based, poly I:C stimulus, luciferase, 10K MLSCN set (AID 602277;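 active = inhibition of the reporter signal at or above 50%; inactive = inhibition below 50%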). The conditions noted are these: HEK293-TLR3 RL24 IRF3 luciferase reporter, at 10 µM, stronger effect = higher value.

The source made the active and inactive calls.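 The calls were made as follows, unless noted: active = visual image review flags a hit and inhibition of aggregation exceeds 20%; inconclusive = visual hit but inhibition at or below 20%; inactive = no hit on visual image review.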

The term inhibition denotes the drop in the measured response relative to a control, in per cent.

Voltage-gated potassium channel subunit beta-2 (Rattus norvegicus), sequence (P62483 whole entry, looked up): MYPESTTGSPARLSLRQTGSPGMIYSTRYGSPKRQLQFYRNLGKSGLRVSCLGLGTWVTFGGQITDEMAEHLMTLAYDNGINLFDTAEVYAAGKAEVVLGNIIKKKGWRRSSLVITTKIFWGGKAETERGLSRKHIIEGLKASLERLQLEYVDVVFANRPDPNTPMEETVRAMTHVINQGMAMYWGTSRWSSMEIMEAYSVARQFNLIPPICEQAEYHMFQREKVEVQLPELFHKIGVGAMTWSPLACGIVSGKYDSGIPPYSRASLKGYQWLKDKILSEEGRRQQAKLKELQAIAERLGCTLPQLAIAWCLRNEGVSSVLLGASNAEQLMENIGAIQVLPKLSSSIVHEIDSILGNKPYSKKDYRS

Regarding `CCOC(=O)c1nnn(CC(=O)Nc2cccc(F)c2)c1C(=O)OCC`, the cell count in experiment [1] was 581. Moreover, the inhibition in experiment [1] was -7.9% (inactive); in experiment [3], -41.8% (inactive); in experiment [7] it was 3.63% (inactive); in experiment [8] it was 12.6% (inactive). Besides, in experiment [2], the inhibition of aggregation was 8.9% (inactive). Besides, the results for the nuclei count in experiment [2] and in experiment [3] were 124% and 112%, respectively. Also, the fluorescence slope in experiment [4] is -0.6 (inactive). For the same compound, in experiment [5], the NADPH fluorescence slope was -1.1e-05 (inactive). Further, the slope in experiment [6] was 0.00821 (inactive).
In the case of `O=C(Cc1ccccc1)N1CCCC(c2nc(-c3cccs3)no2)C1` (centres undefined), in experiment [1], the cell count came to 731. The inhibition in experiment [1] is -6.1% (inactive); in experiment [3], -22.8% (inactive); in experiment [7], -9.21% (inactive); in experiment [8], 2.57% (inactive). Also, in experiment [2], the inhibition of aggregation is -15.1% (inactive). Besides, the nuclei count in experiment [2] was 89.6%; in experiment [3] it was 121%. For the same compound, the fluorescence slope in experiment [4] is -0.475 (inactive). Moreover, the NADPH fluorescence slope in experiment [5] was 1.1e-05 (inactive). The slope in experiment [6] is 0.00636 (inactive).
Consider `CN1CCc2c(sc3c2c(=O)n(-c2ccccc2)c2nnc(SCc4ccc(F)cc4)n32)C1`, for which the cell count in experiment [1] was 375. The inhibition was 2.1% (inactive) in experiment [1], -45% (inactive) in experiment [3], 4.98% (inactive) in experiment [7] and -12.6% (inactive) in experiment [8]. Besides, the inhibition of aggregation in experiment [2] was 9.2% (inactive). Moreover, the nuclei count in experiment [2] came to 73.7%; in experiment [3], 210%. In addition, the fluorescence slope in experiment [4] is -0.608 (inactive). Besides, the NADPH fluorescence slope in experiment [5] is -5.9e-06 (inactive). Further, the slope in experiment [6] is 0.00622 (inactive).
As for `CC1CCCCC1NC(=O)CCCc1nc2ccccc2c(=O)[nH]1` (centres undefined), in experiment [1], the cell count is 364. The inhibition is -2.1% (inactive) in experiment [1], -11.1% (inactive) in experiment [3], 7.71% (inactive) in experiment [7] and 17.2% (inactive) in experiment [8]. Also, the inhibition of aggregation in experiment [2] was 5.3% (inactive). Moreover, the nuclei count in experiment [2] amounted to 87.7%; in experiment [3] it was 79.6%. Further, in experiment [4], the fluorescence slope is -0.618 (inactive). For the same compound, the NADPH fluorescence slope in experiment [5] is -2.3e-05 (inactive). The slope in experiment [6] was 0.00379 (inactive).
`O=C(CCn1c(=O)oc2ccccc21)N1CCCCCC1`: in experiment [1], the cell count is 776. Also, the inhibition in experiment [1] was -23.3% (inactive); in experiment [3], -26.2% (inactive); in experiment [7], -8.11% (inactive); in experiment [8] it was -6.91% (inactive). Moreover, the inhibition of aggregation in experiment [2] is -23.8% (inactive). Further, the nuclei count in experiment [2] and in experiment [3] was 123% throughout. Besides, in experiment [4], the fluorescence slope is -0.316 (inactive). In addition, in experiment [5], the NADPH fluorescence slope is -5.9e-05 (inactive). Besides, the slope in experiment [6] was 0.00656 (inactive).
`Cc1nc2ncnn2c(Nc2ccc3c(c2)OCCO3)c1C`: the cell count in experiment [1] worked out at 233. Moreover, the inhibition was -9.3% (inactive) in experiment [1], -57.1% (inactive) in experiment [3], 9.15% (inactive) in experiment [7] and -0.101% (inactive) in experiment [8]. Moreover, the inhibition of aggregation in experiment [2] is 1.4% (inactive). The nuclei count in experiment [2] is 87.4%; in experiment [3], 97.7%. Besides, the fluorescence slope in experiment [4] is -0.614 (inactive). Further, the NADPH fluorescence slope in experiment [5] was -4.3e-05 (inactive). Moreover, the slope in experiment [6] was 0.00442 (inactive).
`COc1cc(/C=N/n2cnnc2)ccc1OCC(=O)N1CCOCC1`: in experiment [1], the cell count is 378. Moreover, the inhibition in experiment [1] was -0.8% (inactive); in experiment [3] it was -4.3% (inactive); in experiment [7], 5.73% (inactive); in experiment [8], 19.7% (inactive). Further, the inhibition of aggregation in experiment [2] was -5.1% (inactive). For the same compound, the nuclei count was determined as 125% in experiment [2] and 112% in experiment [3]. Moreover, in experiment [4], the fluorescence slope is -0.245 (inactive). For the same compound, in experiment [5], the NADPH fluorescence slope was 7.4e-07 (inactive). Also, in experiment [6], the slope is 0.00585 (inactive).
For `Cc1ccccc1Cn1nc(C)c(NC(=O)c2noc3c2CCc2ccccc2-3)c1C`, in experiment [1], the cell count was 720. Also, the inhibition was 2.9% (inactive) in experiment [1], -88.7% (inactive) in experiment [3], 8.23% (inactive) in experiment [7] and 0.0552% (inactive) in experiment [8]. The inhibition of aggregation in experiment [2] was 4.7% (inactive). For the same compound, the nuclei count in experiment [2] came out at 78.3%; in experiment [3], 108%. Also, the fluorescence slope in experiment [4] is -0.588 (inactive). For the same compound, in experiment [5], the NADPH fluorescence slope is 4e-06 (inactive). Also, in experiment [6], the slope was 0.00754 (inactive).
Regarding `O=c1[nH]c(SCc2ccc(F)cc2)nc2c1cnn2-c1ccc(F)cc1`, the cell count in experiment [1] is 652. Moreover, the inhibition in experiment [1] is -31% (inactive); in experiment [3], -0.1% (inactive); in experiment [7], -21.2% (inactive); in experiment [8], -12.1% (inactive). Moreover, the inhibition of aggregation in experiment [2] was -8.4% (inactive). Besides, the figures for the nuclei count in experiment [2] and in experiment [3] were 95.8% and 110%, respectively. Besides, in experiment [4], the fluorescence slope is -0.57 (inactive). Further, the NADPH fluorescence slope in experiment [5] was 1e-05 (inactive). The slope in experiment [6] was 0.00683 (inactive).
Regarding `CCOC(=O)c1cccc(NC2c3ccccc3C(=O)N2Cc2ccco2)c1` (centres undefined), the cell count in experiment [1] was determined as 700. Also, the inhibition in experiment [1] is -2.3% (inactive); in experiment [3], -10.9% (inactive); in experiment [7], 6.59% (inactive); in experiment [8], 17.6% (inactive). The inhibition of aggregation in experiment [2] is 10.2% (inactive). Further, the nuclei count in experiment [2] is 117%; in experiment [3], 119%. Further, the fluorescence slope in experiment [4] is -0.554 (inactive). In experiment [5], the NADPH fluorescence slope was -4.1e-05 (inactive). Further, in experiment [6], the slope was 0.00706 (inactive).
As to `COc1ccccc1N1CCN(C(=O)C2CCCO2)CC1` (centres undefined), in experiment [1], the cell count is 405. Besides, the inhibition in experiment [1] was 2.5% (inactive); in experiment [3], -14.4% (inactive); in experiment [7], 11.6% (inactive); in experiment [8], 24.6% (inactive). The inhibition of aggregation in experiment [2] was -0.1% (inactive). Also, the nuclei count turned out to be 124% in experiment [2] and 102% in experiment [3]. The fluorescence slope in experiment [4] is -0.442 (inactive). In experiment [5], the NADPH fluorescence slope was -8.7e-05 (inactive). Also, the slope in experiment [6] is 0.0058 (inactive).
For the compound `CCN1CCN(S(=O)(=O)Cc2ccccc2)CC1`, in experiment [1], the cell count amounted to 426. Also, the inhibition in experiment [1] is -2.4% (inactive); in experiment [3], -78.4% (inactive); in experiment [7], -13.3% (inactive); in experiment [8], -9.78% (inactive). Besides, the inhibition of aggregation in experiment [2] is 23.9% (inactive). Also, the nuclei count was determined as 32.2% in experiment [2] and 106% in experiment [3]. The fluorescence slope in experiment [4] is -0.607 (inactive). Also, the NADPH fluorescence slope in experiment [5] was -2.9e-05 (inactive). Also, the slope in experiment [6] was 0.00543 (inactive).
As for `CCOC(=O)c1cnc2c(OC)cccc2c1N1CCN(c2ccc(OC)cc2)CC1`, the cell count in experiment [1] is 158. Further, the inhibition in experiment [1] was -4.9% (inactive); in experiment [3] it was 2.9% (inactive); in experiment [7] it was 19.3% (inactive); in experiment [8] it was 24.8% (inactive). For the same compound, the inhibition of aggregation in experiment [2] is 16.9% (inactive). Also, the nuclei count in experiment [2] turned out to be 72.9%; in experiment [3], 80.4%. Also, the fluorescence slope in experiment [4] is -0.577 (inactive). Also, in experiment [5], the NADPH fluorescence slope was -4.5e-05 (inactive). Also, the slope in experiment [6] was 0.00543 (inactive).
With `CC(C)CNc1oc(-c2ccc(F)cc2)nc1C#N`, the cell count in experiment [1] turned out to be 696. Also, the inhibition in experiment [1] is -2.9% (inactive); in experiment [3], -41.9% (inactive); in experiment [7], -4.19% (inactive); in experiment [8], 2.46% (inactive). Besides, the inhibition of aggregation in experiment [2] is -21% (inactive). For the same compound, the nuclei count amounted to 108% in experiment [2] and 118% in experiment [3]. In addition, the fluorescence slope in experiment [4] is -0.543 (inactive). The NADPH fluorescence slope in experiment [5] is -5e-06 (inactive). The slope in experiment [6] is 0.00664 (inactive).
